# Assay outcomes: PubChem, National Center for Advancing Translational Sciences (NCATS)
# Cruzain noTriton: inhibitors of Trypanosoma cruzi cruzain without detergent. purified cruzain, Z-FR-AMC fluorescence, no detergent. Potency, µM, for the others: max response, negative = inhibition, hits mostly inhibitors. 200,000 tested, 2.3% active. AID 1476;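 also: plate controls were enzyme without inhibitor for no effect and buffer without enzyme for full effect; nearly all actives have a fitted effect of over 40% in size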
# Target sequence (P25779 123-467 limits assumed): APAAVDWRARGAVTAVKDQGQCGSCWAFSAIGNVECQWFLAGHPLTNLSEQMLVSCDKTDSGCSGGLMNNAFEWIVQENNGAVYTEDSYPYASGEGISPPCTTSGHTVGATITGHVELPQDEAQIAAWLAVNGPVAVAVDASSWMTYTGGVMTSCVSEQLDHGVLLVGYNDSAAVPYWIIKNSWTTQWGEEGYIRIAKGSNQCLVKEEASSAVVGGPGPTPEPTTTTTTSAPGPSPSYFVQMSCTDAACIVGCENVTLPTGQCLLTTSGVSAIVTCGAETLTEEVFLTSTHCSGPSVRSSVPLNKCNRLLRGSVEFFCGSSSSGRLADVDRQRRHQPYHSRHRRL
#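 Detergent-free condition (0.00005% Triton X-100) in acetate buffer pH 5.5 with DTT. 1.5 nM enzyme and compound were pre-mixed 15 min, then 2 uM Z-FR-AMC substrate added; reaction progress from fluorescence change between first and third reads (60 s).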
# Cruzain inh Det: inhibitors of Trypanosoma cruzi cruzain with detergent; Potency, µM, inactives show max response, negative = inhibition, most hits filed as inhibitors; P25779; AID 1478; purified cruzain, Z-FR-AMC fluorescence, 0.01% Triton; 200,000 tested, 0.43% active;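 also: plate controls were neutral wells for no effect and buffer without enzyme for full effect; nearly all actives have a fitted effect of over 40% in size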
#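 Sodium acetate buffer (100 mM, pH 5.5) containing 5 mM DTT and 0.01% Triton X-100 hosted 1.5 nM cruzain and test compound for 15 min at room temperature. Cleavage of 2 uM Z-FR-AMC was then tracked by fluorescence.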
# An asterisk follows results filed as active; ? = inconclusive. Only some compounds are listed: those with a hit (about 2.6% of all), similar ones and a draw of the others. Calls follow the shape of the dose curve; as a rule, active = well fitted curve in the direction sought with a large enough effect; inconclusive = small, poorly fitted or top-dose-only effect, or another doubt; inactive = no such curve, though single readings can be large; an effect the other way counts as inactive or inconclusive. Potency is read from the fitted curve at half-maximal effect.
SMILES,Cruzain noTriton,Cruzain inh Det
COc1cccc(NC(=O)CSc2nnc(COc3ccc4c(c3)CCCC4)o2)c1,13.7%,-1.3%
Cc1ccc(C)c(CN2C(=O)c3ccccc3S(=O)(=O)c3ccc(C(=O)N4CCCCC4)cc32)c1,1.7%,-2.2%
COC(=O)CSc1nc2ccccc2o1,-0.9%,7.9%
Fc1cccc(/C=N/NC(=S)Nc2ccccc2Cl)c1,?,-7.0%
COc1ccc(CCNC(=O)C(=O)NCC(c2ccco2)S(=O)(=O)c2ccccc2)cc1OC (stereo not drawn),-5.7%,-1.7%
COc1cc(Sc2ccc(C)cc2)c(OC)cc1N,15.8µM*,0.7%
CC(=O)c1ccc2c(c1)C1C(Cl)C(Sc3ccccc3[N+](=O)[O-])CC1C(c1ccccc1[N+](=O)[O-])N2 (stereo not drawn),3.16µM*,-10.6%
COc1ccc(-c2nc(-c3ccccc3)oc2NC(C)C)cc1,-8.6%,2.0%
N#Cc1c(N)sc(=S)c2c1CCN(Cc1ccccc1)C2,12.6µM*,28.2µM*
O=[N+]([O-])c1cc2c(c(CSc3nnc(Nc4ccccc4)s3)c1)OCOC2,?,-0.8%
CN1C(=O)C2(c3ccccc31)N(c1ccc(Br)cc1)C(=O)CS2(=O)=O (stereo not drawn),10µM*,-0.7%
Cc1oc2ccc(O)c(CN3CCCCCC3)c2c1C(=O)Nc1cccc(C(F)(F)F)c1,?,-6.7%
CCOc1ccc(NC(=O)CSc2nc(-c3cccc(Cl)c3)nc3c2Cc2c(CO)cnc(C)c2O3)cc1,-9.8%,-2.7%
Cc1ccc2sc(NC(=O)c3ccc(N4C(=O)CCC4=O)cc3)nc2c1C,?,1.7%
CCn1cc(C(=O)NCc2ccc(Cl)cc2)c(=O)c2cc(S(=O)(=O)N(C)C3CCCCC3)ccc21,-15.9%,-1.7%
Nc1ncnc2c1c(I)cn2C1OC(CO)C(O)C1O (stereo not drawn),-0.9%,0.8%
N=c1oc2ccc3ccccc3c2cc1-c1nc(-c2ccccc2)cs1,25.1µM*,-5.3%
COc1ccc(C2=C(C)C(=O)N(Cc3ccc(C(=O)NCc4ccc(C)cc4)cc3)S2(=O)=O)cc1,-15.7%,-7.0%
O=C(N/N=C/C=C/c1ccccc1[N+](=O)[O-])c1cc(-c2ccccc2)n[nH]1,25.1µM*,-18.4%
CN1C(=O)C2(c3ccccc31)N(c1cccc(C(F)(F)F)c1)C(=O)CS2(=O)=O (stereo not drawn),5.01µM*,-2.9%
N#Cc1ccc(C(=O)Nc2cc(S(=O)(=O)N3CCCC3)ccc2OCC(F)(F)F)cc1,7.7%,-1.3%
COc1ccc(OCCn2c(C)nc3cc(C)c(C)cc32)cc1,-15.2%,-6.4%
C/C(=N/NS(=O)(=O)c1ccc(C)cc1)c1cccc(NC(=O)c2cccc(Cl)c2)c1,-20.7%,-3.9%
COc1ccc(COc2cc(-c3cccc(OC)c3)nc3ccc(NC(=O)c4ccccc4)cc23)cc1,7.94µM*,2.5%
CC(C)(C)c1ccc(C(=O)OC/C(O)=C(\C#N)c2nc3ccccc3s2)cc1,25.1µM*,-3.6%
SMILES,Cruzain noTriton,Cruzain inh Det
CCCCCCC(=O)Nc1nc(C)c(-c2csc(Nc3cc(Cl)ccc3C)n2)s1,10µM*,3.2%
COc1ccc(/C=N/OC/C(O)=C(\C#N)c2nc3ccccc3[nH]2)cc1,-29.0%,1.6%
CCN(CC)c1ccc(C2Nc3cccc4cccc(c34)N2)c(O)c1,12.6µM*,-8.9%
CCOc1ccc(C(=O)N2CCC(c3noc(-c4ccc(S(=O)(=O)N5CCCC5)cc4)n3)CC2)cc1,?,-2.8%
COc1cc2c(cc1OC)C(COc1ccc3c(C)cc(=O)oc3c1)N(C(=O)c1cc(Cl)ccc1OC)CC2 (stereo not drawn),-0.2%,1.4%
CC(=O)Oc1ccc(C(=O)[C@H]2[C@H]3C(=O)N(c4ccc5ccccc5c4)C(=O)[C@H]3[C@@H]3C=CC=NN32)cc1,?,-1.6%
COc1ccccc1C(=O)Nc1nnc(SCc2cc(=O)n3ccc(C)cc3n2)s1,3.1%,2.5%
CCC/C=C(\CCC)C(NC(=O)OCC(C)C)c1ccccc1 (stereo not drawn),0.2%,-0.9%
COc1cccc(-c2cn3c(n2)sc2cc(C(=O)NCc4ccccc4F)ccc23)c1,16.5%,-2.9%
Cc1cc(/C=C/c2ccc3cc(N(C)C)ccc3[n+]2C)c(C)n1-c1ccccc1,-2.0%,-18.1%
O=C(c1ccc2c(c1)N(Cc1cccc(Cl)c1)C(=O)c1ccccc1S2(=O)=O)N1CCN(c2cccc(C(F)(F)F)c2)CC1,5.01µM*,-1.8%
CCOc1cc(C#N)c(NC(=O)c2ccc(OC)c(S(=O)(=O)N3CCCCC3)c2)cc1OCC,?,-5.4%
CC(NC(=O)Cn1c(=O)oc2cc(S(=O)(=O)N3CCCC3)ccc21)c1ccccc1 (stereo not drawn),?,1.1%
COc1ccc(S(=O)(=O)NCC(c2cccs2)S(=O)(=O)c2ccc(C)cc2)cc1F (stereo not drawn),-14.3%,-5.3%
